Compound activity as filed in PubChem.
TLR9-MyD88 inh: inhibitors of TLR9-MyD88 association in cells, primary screen, cell-based, CHO, BLA complementation, fluorescence; Toll-like receptor 9 (Homo sapiens) + Myeloid differentiation primary response protein …; inhibition, % at 4.98 µM; 0.21% of 340,000 active; AID 504734, 2011; CCF4 FRET ratio;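 active = inhibition above the mean over all tested compounds plus 3 SD, cut at about 21% in these data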;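 also: 0% = DMSO only wells and 100% = clavulanate BLA inhibitor control wells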
NOD2-RIPK2 inh: NOD2-RIPK2 binding disruptors in cells, primary screen, fluorescence, CHO cells, BLA complementation; inhibition, % at 4.98 µM; CCF4 ratio; 0.38% of 360,000 active; AID 624267, 2012; Receptor-interacting serine/threonine-protein kinase 2 (Homo sapiens), O43353; in the data active = inhibition above about 21%;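 also: 0% = vehicle only and 100% = reference blocker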
TLR4 MyD88 comp: inhibitors of TLR4-MyD88 association in cells, primary screen, cell-based, HeLa CL3-4, BLA complementation, FRET ratio. Toll-like receptor 4 (Homo sapiens) + Myeloid differentiation primary response protein …. HeLa CL3-4 TLR4/MyD88 BLA complementation. inhibition, % at 8.4 µM. 0.18% of 200,000 active; in the data active = inhibition above about 25%;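 also: 0% = vehicle and 100% = reference inhibitor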
Myeloid diff MLP: induction of myeloid progenitor differentiation, primary screen, cell-based, flow cytometry, MLPCN library; ER-HoxA9 myeloid progenitors, lysozyme-GFP differentiation; calls only at 10 µM; 1% of 360,000 active; AID 624256, 2012;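 active = normalized GFP-positive differentiation at or above the plate's own cutoff, the solvent-only control mean plus 3 SD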;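 also: cells exposed to compound for four days before flow analysis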
Myeloid diff: inducers of myeloid progenitor differentiation, confirmation, cell-based, GFP/Mac1 flow cytometry, cherry pick 01; shares compounds with Myeloid diff MLP; ER-HoxA9 myeloid progenitors, GFP/Mac1 double-positive flow; calls only; 2% of 2,300 active; AID 651706, 2012;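 active = share of green or green-and-red cells above 9 and 9% in run 1 or 4 and 3% in run 2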
GFP autofluor: flagged as fluorescent in myeloid differentiation counter-screen; ER-HoxA9 myeloid progenitors, no estrogen, GFP autofluorescence flow cytometry; vehicle wells 0%, positive control 100%; 7.4% of 2,300 active; fluorescence response, % (no concentration beside the values); shares compounds with Myeloid diff MLP;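 active = over 5% cells positive for green fluorescent reporter, or over 2% positive for both it and APC stain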;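 also: range taken on the double positive population between DMSO and positive control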
* = called active by the depositor; i = inactive; ? = inconclusive; · = no result given; + = active, no number. A selection: hits, their analogues and other compounds. The true share with any hit is near 1.5%.

SMILES	TLR9-MyD88 inh	NOD2-RIPK2 inh	TLR4 MyD88 comp	Myeloid diff MLP	Myeloid diff	GFP autofluor
O=C(O)c1cccc(NC2=C(Cl)C(=O)c3ccccc3C2=O)c1	-6	2	-5	+	i	1
CCCc1ccc2ccc3ccccc3c2n1	·	-6	·	i	·	·
Cc1cc(C)c2nc(SCC(=O)Nc3ccccc3N3CCOCC3)c(C#N)cc2c1	4	1	5	+	i	0
C[C@@H]1CN([C@H](C)CO)C(=O)CCCn2nncc2CO[C@H]1CN(C)S(=O)(=O)c1ccccc1F	-6	2	·	i	·	·
CCCCN1CC(N2CCN(CCN(C)C)CC2)CS1(=O)=O (stereo not given)	·	10	·	i	·	·
C/C(=N/NC(=O)c1cccc(C)c1)c1c(O)cc(C)oc1=O	0	0	-1	i	i	0
Cc1nn(Cc2cccc(C(=O)O)c2)c(C)c1[N+](=O)[O-]	-76	6	·	i	·	·
N#C/C(=C\Nc1ccc2cn[nH]c2c1)c1nc(-c2ccc(Cl)cc2)cs1	-2	-6	12	+	+	0
COc1ccccc1OCc1nnc(SCCN2CCOCC2)o1	-2	-4	8	i	i	0
CCCNC(=O)C1(C)CCN(Cc2ccc(OC)c3ccccc23)C1 (stereo not given)	·	0	·	i	·	·
O=C(Nc1ccc(F)cc1)C(c1ccnc2ccccc12)N1CCN(c2cccc(C(F)(F)F)n2)CC1 (stereo not given)	·	-15	·	i	·	·
O=C(CSc1ncnc2nc[nH]c12)c1ccc2ccccc2c1	-5	-7	3	+	i	0
COc1ccc(CC(=O)OCC(=O)NCc2ccco2)cc1	4	-4	·	i	·	·
O=C1S/C(=C/c2ccc(N3CCOCC3)o2)C(=O)N1Cc1ccc(F)cc1	6	1	10	i	i	31*
COc1ccc(N2CCN(Cc3nc4c(c(=O)n(C)c(=O)n4C)n3Cc3cccc(C)c3)CC2)cc1	-4	-9	5	i	i	0
Cc1ccc(C(C(=O)NC2CCCC2)N(C(=O)Cc2cccs2)c2cccc(C)c2C)o1 (stereo not given)	0	-6	3	i	i	0
Cc1cc(S(=O)(=O)c2ccc([N+](=O)[O-])cn2)ccc1Br	-4	-3	·	?	·	·
CC1(C)CC(NC(=O)c2sc3cc(Cl)ccc3c2Cl)CC(C)(C)N1	10	-5	-13	i	i	0
COc1ccc(CCn2c(=N)c(C(=O)NCC3CCCO3)cc3c(=O)n4ccccc4nc32)cc1 (stereo not given)	-5	-11	·	?	·	·
O=c1c2ccccc2nc2ccc(NCc3ccco3)nn12	3	2	-6	i	·	·
O=c1cnnc(Nc2ccc(F)cc2)[nH]1	4	10	-13	i	·	·
O=C(NC(=S)NCCN1CCOCC1)c1cccc(Cl)c1	-7	-7	1	i	i	0
O=C1Nc2ccccc2-n2nnnc2C1N1CCN(CCN2CCOCC2)CC1 (stereo not given)	·	-4	·	i	·	·
CCOc1ccc(N(CC(=O)Nc2cc(Cl)ccc2C)S(C)(=O)=O)cc1	-12	11	·	+	i	0
Cc1cc(F)ccc1-c1cc(C(=O)NCc2cccs2)[nH]n1	·	-14	·	i	·	·
SMILES	TLR9-MyD88 inh	NOD2-RIPK2 inh	TLR4 MyD88 comp	Myeloid diff MLP	Myeloid diff	GFP autofluor
O=C(CN1CCN(C(=O)c2cc(C3CC3)nn2-c2ccccc2)CC1)Nc1ccc(F)cc1	-4	-11	·	i	·	·
C=CCN1C(=O)C(Cc2ccc(C)cc2)S/C1=N/N=C/c1ccco1 (stereo not given)	-8	-2	9	·	i	1
O=C(CCN1C(=O)C2C3C=CC(C4CC34)C2C1=O)Nc1ccc(Cl)cc1O (stereo not given)	-8	-1	·	+	i	0
C=CCNC(=O)C1CCCN(S(C)(=O)=O)C1 (stereo not given)	-2	3	-7	i	i	0
CC(C)NC(=O)N(C)C[C@H]1Oc2ccc(NS(=O)(=O)c3cccs3)cc2C(=O)N([C@H](C)CO)C[C@@H]1C	-3	-15	·	i	i	0
O=C1c2cccc3c(N4CCCCC4)ccc(c23)C(=O)N1CCO	13	21	7	i	·	·
O=S(=O)(NCc1cn2ccsc2n1)c1cccs1	-8	-5	-3	i	·	·
C[C@@H]1CN([C@H](C)CO)S(=O)(=O)c2ccc(Br)cc2O[C@H]1CN(C)C(=O)Nc1cccc(F)c1	8	7	·	i	i	0
Fc1ccccc1NC(=S)N1CCN(Cc2ccc3c(c2)OCO3)CC1	3	-10	11	i	·	·
COc1ccc(CNC(=O)NC2CCCCC2)cc1	-9	-4	-2	i	·	·
CSC1=NC=C(C#N)C2=NC(c3ccc(Cl)cc3)NN12 (stereo not given)	·	-10	·	i	·	·
COc1ccc(CN2CC[C@H]3C=CC[C@@H](C(=O)Nc4ccc(Cl)c(C(F)(F)F)c4)[C@H]3C2=O)cc1OC	2	-4	·	i	i	0
COC(=O)c1cn(NC(=O)c2cc(OC)cc(OC)c2)c(=O)c2ccccc12	6	0	-7	i	·	·
Cc1nn(Cc2ccccc2)c(Cl)c1C(=O)OCc1nnc(-c2ccc(Cl)cc2)o1	3	-1	5	+	i	0
O=S(=O)(c1ccccc1)c1nc(-c2ccco2)oc1NCc1cccnc1	-3	9	-5	+	i	0
CC[N+](C)(CC)CCC(c1ccccc1)C1CCCCC1 (stereo not given)	-14	-13	·	i	i	0
COc1cccc(C=C2Cc3ccccc3C2=O)c1	·	-7	·	i	·	·
CCCCCC(=O)Nc1sc(C)c(C)c1C#N	1	5	-6	i	i	0
COc1ccc2c(c1)CC(C1(O)C(=O)Nc3ccccc31)C2=O (stereo not given)	-2	-5	4	i	·	·
CCCCCCSc1ccc([C@@H]2[C@@H]3C(=O)N(C)C(=O)[C@@H]3[C@]3(C(=O)OC)CCCCN23)cc1OC	-5	4	·	i	·	·
